VDR inh: vitamin D3 receptor (human) inhibition. P11473. VDR-SRC2-3 peptide fluorescence polarization, 2 h. Potency, µM, hits mostly inhibitors. hit rate 0.93% among 400,000. AID 504847
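VDR–SRC2-3 interaction, FP format. Cmpds 23 nl via pintool, brief spin, 2 h ambient incubation.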
GLS inhibitor: glutaminase GLS (human) inhibition; O94925; GLS enzymatic activity, qHTS titration; Potency, µM (top dose mostly 45.5 µM), most hits filed as inhibitors; hit rate 0.21% among 410,000; AID 624170
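hKGA; 45 mM KH2PO4 pH 8.2 + 0.02% Tween-20; cpd via pin tool; 1 mM Gln soln; GluOx/HRP/Amplex Red; RT 30 min; fluor. t0 & final.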
Tb PFK block: T. brucei PFK enzyme inhibition; T. brucei PFK, ADP-Glo luminescence; Potency, µM (highest dose often 57.5 µM), hits mostly inhibitors; hit rate 0.17% among 330,000; AID 485367; also: nearly all actives have a fitted effect of over 60% in size
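Luminescent ADP detection (ADP-Glo, two-step: ATP depletion then ADP-to-ATP conversion for luciferase) reported PFK activity after 45 min room-temperature reaction of 1.25 nM enzyme with 0.5 mM F6P and 0.1 mM ATP at pH 8.0.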
Pin1 inhibitor: blocks the human prolyl isomerase Pin1; Pin1 FP peptide displacement, HiFluor488, 10 min; Potency, µM (doses to about 115 µM), hits mostly inhibitors; Q13526; hit rate 0.009% among 390,000; AID 504891; active = well fitted inhibition curve with a large enough effect in the polarisation, with a control signal flat, not every such curve was filed as active; inconclusive = small, poorly fitted or top-dose-only effect, or effect the other way, or a change in a side signal; inactive = no such curve, though single readings can be large or run the other way; the % refers to the polarisation
Target sequence (Q13526 whole entry, looked up): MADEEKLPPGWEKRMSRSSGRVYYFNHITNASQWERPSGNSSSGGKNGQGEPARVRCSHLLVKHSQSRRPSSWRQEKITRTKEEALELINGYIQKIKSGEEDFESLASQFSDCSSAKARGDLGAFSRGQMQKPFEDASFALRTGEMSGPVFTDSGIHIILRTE
PGK inhibitor: blocks T. brucei phosphoglycerate kinase | Potency, µM (doses to about 57.5 µM), hits mostly inhibitors | AID 602233 | hit rate 0.043% among 380,000 | PGK/GAPDH coupled, Kinase-Glo luminescence, 60 min; also: nearly all actives have a fitted effect of over 60% in size
Target sequence (P07378 whole entry, looked up): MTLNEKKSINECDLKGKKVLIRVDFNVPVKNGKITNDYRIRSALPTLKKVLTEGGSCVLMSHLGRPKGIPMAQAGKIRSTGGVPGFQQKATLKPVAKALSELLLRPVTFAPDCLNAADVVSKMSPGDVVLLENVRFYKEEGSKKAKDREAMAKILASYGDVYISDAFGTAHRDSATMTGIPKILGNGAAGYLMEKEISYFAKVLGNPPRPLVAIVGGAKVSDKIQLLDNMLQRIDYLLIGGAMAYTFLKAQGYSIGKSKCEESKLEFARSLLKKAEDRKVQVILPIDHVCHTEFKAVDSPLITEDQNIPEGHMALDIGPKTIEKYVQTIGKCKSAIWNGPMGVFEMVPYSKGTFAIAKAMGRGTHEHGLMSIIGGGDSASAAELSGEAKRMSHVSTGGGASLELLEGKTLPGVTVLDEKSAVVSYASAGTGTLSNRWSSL
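Recombinant glycosomal PGK reaction used 1,3-bisphosphoglycerate generated in-well by GAPDH (100nM final) in 100mM TEA pH 7.6, 5mM MgCl2, 0.01% Tween-20. After 60 minutes at room temperature, ATP was read by Kinase-Glo Plus luminescence end-point.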
Large screens that a line does not name were inactive; ! = repeats disagree. Shown are actives, neighbours in structure and some others; about 1.1% of the full set was active somewhere. Unless noted, calls follow the shape of the dose curve; as a rule, active = well fitted curve in the direction sought with a large enough effect; inconclusive = small, poorly fitted or top-dose-only effect, or another doubt; inactive = no such curve, though single readings can be large; an effect the other way counts as inactive or inconclusive.

O=S1(=O)N=C(Oc2ccc3ccccc3c2)c2ccccc21	none (no result: VDR inh, GLS inhibitor, Tb PFK block, PGK inhibitor)
COc1ccc(C)cc1NC(=O)N1CCCn2nc(C)cc21	none (no result: Tb PFK block)
CCc1nc(Nc2ccc(O)cc2)c2oc3ccccc3c2n1	GLS inhibitor 4.5µM, Pin1 inhibitor inconclusive
CC(=O)Nc1ccc2c(O)cc(S(=O)(=O)O)cc2c1	GLS inhibitor 10µM, Pin1 inhibitor inconclusive (no result: Tb PFK block)
Nc1c(C(=O)N2CCOCC2)sc2nc(N3CCOCC3)c3c(c12)CCCC3	VDR inh 71µM
COc1ccc(C2C(Oc3ccccc3)C(=O)N2c2cc(C)ccc2C)cc1OC (stereo unspecified)	none
COC(=O)[C@H](CCSC)NC(=O)c1ccc(NC[C@@H](N)CS)cc1-c1ccccc1	VDR inh 10µM (no result: GLS inhibitor, Tb PFK block, Pin1 inhibitor, PGK inhibitor)
O=[N+]([O-])c1ccc(CNc2cccc(Cl)c2)s1	Tb PFK block 7.6µM
CN1CCN(S(=O)(=O)c2ccc(N3CCN(c4ccc(O)cc4)CC3)c([N+](=O)[O-])c2)CC1	GLS inhibitor 8.91µM
CC(C)Nc1cccnc1N1CCN(C(=O)c2cc3cc(NS(C)(=O)=O)ccc3[nH]2)CC1	VDR inh inconclusive (no result: Tb PFK block, Pin1 inhibitor, PGK inhibitor)
N#CC1=C2SCN(C3CCCCC3)CN2C(=O)CC1c1c(F)cccc1Cl (stereo unspecified)	VDR inh 20µM (no result: Tb PFK block)
N#CC1=C2SCN(C3CCCCC3)CN2C(=O)CC1c1ccc(Cl)cc1 (stereo unspecified)	VDR inh 22µM (no result: Tb PFK block)
O=C(O)C1Nc2c(Cl)cc(Cl)cc2C2C=CCC12 (stereo unspecified)	VDR inh inconclusive, GLS inhibitor 7.94µM, Tb PFK block inconclusive, Pin1 inhibitor inconclusive, PGK inhibitor 25.1µM
CCC(c1ccc(O)c(O)c1)C(CC)c1ccc(O)c(O)c1 (stereo unspecified)	GLS inhibitor inconclusive (no result: Tb PFK block)
COc1cccc(NC(=O)c2cc3ccccc3cc2OC)c1	none
CCOC(=O)c1ccc(NC(=O)Cn2nc(C)c3nn(-c4ccc(Cl)cc4)c(C)c3c2=O)cc1	none (no result: Tb PFK block)
CSCC[C@H](NC(=O)c1ccc(NC[C@@H](N)CS)cc1-c1ccccc1)C(=O)O	VDR inh 7.94µM (no result: GLS inhibitor, Tb PFK block, Pin1 inhibitor, PGK inhibitor)
COc1ccc2o/c(=N\O)c(C(=O)Nc3ccccc3OC)cc2c1	Tb PFK block inconclusive
CCC1S/C(=N/C(=O)NC2CCCCC2)NC1=O (stereo unspecified)	none
Fc1ccc(/C=N/N2CCN(Cc3ccccc3)CC2)cc1	Pin1 inhibitor inconclusive
C=C(C)C(=O)Nc1cccc(C2=NOC3(C2)C[C@@H](C(N)=O)N(C(=O)c2cc([N+](=O)[O-])cc([N+](=O)[O-])c2)C3)c1 (stereo partly specified)	Tb PFK block inconclusive, PGK inhibitor 18µM
Cc1ccc(CSC2=NC(C)(C)Nc3ccccc32)c(C)c1	Pin1 inhibitor inconclusive (no result: Tb PFK block)
COC(=O)c1ccc2c(=O)n(CCCCCC(=O)NCCc3ccccc3)c(=O)[nH]c2c1	GLS inhibitor 11µM (no result: Tb PFK block)
O=C(O)C1Nc2c(O)cccc2C2C=CCC12 (stereo unspecified)	GLS inhibitor 12.6µM, Tb PFK block inconclusive, PGK inhibitor inconclusive (no result: Pin1 inhibitor)
CCOC(=O)c1cc(-c2ccccc2)sc1NC(=O)c1ccc(OC)c(OC)c1	VDR inh 79µM
O=C(N/N=C/c1ccoc1)c1cc(O)cc(O)c1	GLS inhibitor 12.6µM, Tb PFK block inconclusive, Pin1 inhibitor inconclusive, PGK inhibitor inconclusive
COc1ccc(Nc2nc3ccccc3nc2NS(=O)(=O)c2ccc(Cl)cc2)cc1OC	none (no result: Tb PFK block)
Cc1ccnc(NC(c2ccsc2)c2ccc3ccc(C)nc3c2O)c1 (stereo unspecified)	VDR inh 39.8µM
C/C=C\C=C\C(=O)N1CC2(CC(c3cccc(NC(=O)COc4ccc(Cl)cc4)c3)=NO2)C[C@H]1C(N)=O (stereo partly specified)	VDR inh 89µM, Tb PFK block inconclusive, Pin1 inhibitor inconclusive
O=C(O)c1cc(O)c2c(c1)C(=O)c1cc(O)cc(O)c1C2=O	GLS inhibitor 18µM, Pin1 inhibitor inconclusive, PGK inhibitor inconclusive
COc1ccc(NCc2ccc([N+](=O)[O-])s2)c(OC)c1	none
COc1cc(OC)c(C=Cc2ccncn2)c(OC)c1	none (no result: VDR inh, Tb PFK block, Pin1 inhibitor)
COc1cccc(F)c1C(C[N+](=O)[O-])c1c(N)n(C)c(=O)n(C)c1=O (stereo unspecified)	VDR inh 79.4µM
Cc1ccccc1-c1cn(-c2ccccc2)c(=S)[nH]1	GLS inhibitor 11µM
Cc1ccc(NC(=O)C2CCN(C(=O)c3cnn(-c4ccccc4)c3-n3cccc3)CC2)cc1Cl	none (no result: Tb PFK block)
c1csc(CNc2nc(-c3ccoc3)nc3ccccc23)c1	VDR inh 22.4µM (no result: GLS inhibitor, Tb PFK block, Pin1 inhibitor, PGK inhibitor)
COc1cc(/C=N/NC(=O)c2cc(O)cc(O)c2)ccc1OC(=O)c1ccccc1	GLS inhibitor 12.6µM, Pin1 inhibitor inconclusive, PGK inhibitor 12.6µM
O=C(Nc1ccc(C(=O)Nc2ccc(C(=O)Nc3ccc(S(=O)(=O)O)c4cc(S(=O)(=O)O)cc(S(=O)(=O)O)c34)cc2)cc1)Nc1ccc(C(=O)Nc2ccc(C(=O)Nc3ccc(S(=O)(=O)O)c4cc(S(=O)(=O)O)cc(S(=O)(=O)O)c34)cc2)cc1	VDR inh 5.62µM (no result: GLS inhibitor, Tb PFK block, Pin1 inhibitor, PGK inhibitor)
O=C(CCCCCn1c(=O)[nH]c2ccccc2c1=O)NCc1ccc(Cl)cc1	GLS inhibitor inconclusive (no result: Tb PFK block)
Cc1ccc(C(C[N+](=O)[O-])c2c(N)n(C)c(=O)n(C)c2=O)cc1 (stereo unspecified)	VDR inh 79.4µM
OC(c1ccc2c(c1)OCO2)c1ncc(-c2cccc(C(F)(F)F)c2)[nH]1 (stereo unspecified)	none (no result: VDR inh, Tb PFK block, Pin1 inhibitor, PGK inhibitor)
O=C(O)c1ccccc1-c1c2cc(Br)c(=O)c(Br)c-2oc2c(Br)c(O)c(Br)cc12	VDR inh 35µM (no result: Tb PFK block, Pin1 inhibitor, PGK inhibitor)
COc1ccc(C2=CC3=C(Br)C(=O)C(C)(OC(=O)C4CCCC4)C(=O)C3=CO2)cc1 (stereo unspecified)	VDR inh inconclusive, Pin1 inhibitor inconclusive, PGK inhibitor 17.8µM
CCOC(=O)CNC(=O)c1cc2c(=O)n3cccc(C)c3nc2n1C	none (no result: Tb PFK block)
c1cncc(-c2nc(NCc3cccs3)c3ccccc3n2)c1	none
COc1cc(C(C[N+](=O)[O-])c2c(C)cc3ccccn23)ccc1O (stereo unspecified)	GLS inhibitor 7.9µM
C/C=C(\C)C(=O)C[Si](C)(C)c1ccccc1	none (no result: GLS inhibitor, Tb PFK block, Pin1 inhibitor, PGK inhibitor)
CCN1CCC(O)(/C=C/c2ccc(C(C)C)cc2)C(C(=O)/C=C/c2ccc(C(C)C)cc2)C1 (stereo unspecified)	VDR inh 39.8µM (no result: Tb PFK block)
O=C(CCCCCn1c(=O)[nH]c2ccccc2c1=O)NCc1ccccc1	GLS inhibitor 8.9µM (no result: Tb PFK block)
COc1ccc(-c2nc3scc(CCNS(=O)(=O)c4cccc(C(C)=O)c4)n3n2)cc1	none (no result: Tb PFK block)
